About 83,000 compounds went through this panel and 20% of them were active in at least one assay; those are over-represented in the sample as a whole.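 Note: values are percent growth. 100 is the growth of untreated cells, values between 100 and 0 indicate rising inhibition; between -100 and 0 indicates cell death.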 A number with no mark means an inactive call. Active and inactive are the calls of the source. Rule for the calls: active = growth percent below 10; inactive = the rest.

For this experiment, the system named is HL-60(TB) leukemia. The experiment is described as follows: NCI-60 one-dose screen, 48 h (100 = growth as untreated, 0 = no growth, -100 = all killed). The following applies: 10 µM unless noted.
`Fc1ccc(-c2ccnc3nc(-c4ccncc4)nn23)cc1`: the growth is 96.5%.
For `Cc1nc2scc(-c3ccccc3)n2c(=O)c1CCO`, the growth is 112%.
For `NC(=S)CN1CCOCC1` the value was -12.8% (active).
As to `O=C(NN(C(=O)c1ccccc1)c1cccs1)c1ccccc1`, the growth is 101%.
On to `O=C(CCl)Oc1ccc([N+](=O)[O-])cc1`, for which the growth was 107%.
For the compound `COc1ccc(C(=O)/C=C/c2cn(Cc3ccc(Cl)cc3)c3ccccc23)cc1`, the growth is 47.2%.
For `c1ccc(CNc2ncnc3scc(-c4cccs4)c23)nc1`, the growth is 58.2%.
Consider `COCc1cnccc1NC1CCCCCC1`, for which the growth was 86.2%.
As for `C=C1C(=O)O[C@H]2[C@H]1CC/C(Cn1cc(-c3ccccc3C(F)(F)F)nn1)=C\CC[C@@]1(C)O[C@@H]21`, the growth was -13.3% (active).
As for `Oc1ccc(CCCCCCc2ccc(O)cc2)cc1`, the growth is 100%.
In the case of `O=C1Nc2ccccc2/C1=C/C(=O)c1ccc(N2CCCC2)cc1`, the growth was -10.8% (active).
Then `CCn1cc(C(=O)NN=C2CCCC2)c(=O)c2ccc(C)nc21`, with 98.8%.
In the case of `CN(C)CCCNC1=C(Cl)C(=O)c2ccccc2C1=O`, the growth is 45.3%.
Take `O=C(O)CN1C(=O)C=CC1=O`: the growth is 96.9%.
Take `CCOC(=O)N/N=C\C(C)=N\NC(=O)OCC`: the growth is 92.9%.
Then `OC(CBr)c1ccnc2ccccc12` (stereo not given), with 100%; and `COc1cc(-c2nn(-c3ccccc3)cc2-c2ccnc(NCCNS(=O)(=O)c3ccc(Cl)cc3)n2)ccc1Cl`, with -35.9% (active).
For `Cc1cc(C)nc(SCC(=O)Nc2cccc(N=Cc3ccccc3O)c2)n1`, the growth was 96.6%.
As to `C=CC1=C(C(=O)O)N2C(=O)[C@@H](NC(=O)/C(=N\O)c3csc(N)n3)[C@H]2SC1` (stereo in doubt), the growth is 118%.
For `Nc1c(C(=O)Nc2cccc3ccccc23)sc2nc3c(cc12)CCCCCC3` the value was -31% (active); for `CC12CCCC(CC(=O)c3[nH]c4ccccc4c31)C2` (stereo not given), -0.598% (active); for `CN1C(=O)c2cc(Cl)nc3c(NC(=O)c4cccc(Cl)c4)c(Cl)c(NC(=O)c4cccc(Cl)c4)c1c23`, -30.7% (active).
For the compound `CCCCCCCCCN1C(=O)/C(=c2\sc3n(c2=O)C2C(NN=3)N(CC)C(=O)N2CC)c2ccccc21` (stereo not given), the growth was 84.1%.
Consider `CS(=O)/C(C#N)=C\C=C\c1cccc(Cl)c1` (stereo not given), for which the growth is -1.97% (active).
On to `COc1ccc2cc(-c3nc4ccccc4s3)c(Cl)nc2c1OC`, for which the growth is 91.4%.
In the case of `O=C(Nc1cccc(-c2ccc(Cl)c(C(F)(F)F)c2)c1)C1CCN(Cc2cccc3cccnc23)CC1`, the growth is -53.9% (active).
With `N#Cc1c(C#N)c(SSc2c(C#N)c(C#N)c(N)n2-c2ccccc2)n(-c2ccccc2)c1N`, the growth is 99.2%.
Regarding `CC1(C)CC(=O)C2=C(C1)N(c1ccc(OC(F)(F)F)cc1)C(N)=C(C#N)C2c1ccc(Cl)cc1` (stereo not given), the growth is 102%.
In the case of `O=S(=O)(Nc1ccc(F)cc1F)c1ccc(-c2cnc(C3CC3)o2)cc1`, the growth is 1% (active).
In the case of `O=c1[nH]c(=S)[nH]c(O)c1/C=C1\C=Nc2ccccc21`, the growth was 90.4%.
Regarding `Nc1ccn(C2OC(F)(CO)C(O)C2F)c(=O)n1` (stereo not given), the growth was 12.2%.
Consider `CCCCCCCCCCCCCCCCCC[S+](C)CC` (stereo not given), for which the growth was 13%.
Take `Cn1cc(-c2nc(-c3c[nH]c4ncccc34)cs2)c2cc(Br)ccc21`: the growth is 79.1%.
For `N=C1C=C(N)C(=O)c2ccccc21` the value was -32.8% (active); for `O=C(O)C#Cc1ccc(Cl)cc1`, 94.1%; for `O=C(/C=C/c1ccc(O)c(O)c1)N1CCN(c2ccc(Cl)cc2)CC1`, 12.9%.
For the compound `COc1ccc(/C=C/C(=O)/C=C/c2cc3ccccc3[nH]c2=O)cc1`, the growth was 62.9%.
Then `CSc1nc2ncnc(SC)c2[nH]1`, with 118%; and `C/C(Cc1ccc(Cl)cc1)=C(/c1ccc(Cl)cc1)c1ccc(OCCN2CCCC2)cc1`, with 54.7%.
On to `COc1c(-c2c3sc(=O)[nH]c3nc3c2c(=O)[nH]n3C(C)C)cc2c(c1OC)OCO2`, for which the growth is 93.8%.

For the origin of these results see PubChem BioAssay (NCI).
